Screening results from PubChem.
TDP-43 yeast inh: inhibitors of TDP-43 toxicity in yeast | TDP-43 expressing yeast growth rescue, BacTiter-Glo, 24 h | Potency, µM (top dose mostly 46.1 µM), for the others: at the highest dose growth rescue (activation), most hits filed as activators | actives 1.8% (n = 410,000) | AID 652104; also: % of control where 0% means no effect; nearly all actives have a fitted effect of over 50% in size
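Galactose-induced TDP-43 yeast, OD600=0.02, compound pinned; 24 hr, 30 deg C; BacTiter-Glo luminescence for growth. Inhibitors of TDP-43 toxicity read as activators.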
PTAP TSG101 blk: blocks PTAP/TSG101 interaction to inhibit HIV-1 budding; Fluorescence polarization, FITC-PTAP peptide / Tsg101 binding; Potency, µM (top dose mostly 115 µM), for the others: at the highest dose activity change, negative = inhibition, most hits filed as inhibitors; 340,000 tested, under 10 active; AID 493005; active = well fitted inhibition curve with a large enough effect in the main read-out, with a control signal flat, not every such curve was filed as active; inconclusive = small, poorly fitted or top-dose-only effect, or effect the other way, or a change in a side signal; inactive = no such curve, though single readings can be large or run the other way; also: % of control where 0% means no effect
Target sequence (Q99816 whole entry, looked up): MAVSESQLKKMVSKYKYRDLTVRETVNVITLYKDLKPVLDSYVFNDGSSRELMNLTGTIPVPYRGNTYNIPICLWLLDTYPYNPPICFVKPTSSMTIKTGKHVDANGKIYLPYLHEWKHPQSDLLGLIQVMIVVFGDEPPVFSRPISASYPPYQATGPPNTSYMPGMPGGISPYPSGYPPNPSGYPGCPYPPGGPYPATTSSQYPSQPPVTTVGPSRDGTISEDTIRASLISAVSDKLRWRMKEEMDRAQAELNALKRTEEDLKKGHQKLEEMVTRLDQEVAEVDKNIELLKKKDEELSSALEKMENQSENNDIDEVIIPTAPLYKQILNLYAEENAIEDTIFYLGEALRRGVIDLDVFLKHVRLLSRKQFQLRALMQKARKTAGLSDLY
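Fluorescence polarization binding of Tsg101 binding domain (10 uM final) to FITC-labeled PTAP peptide (50 nM final) in HEPES pH 7.5 buffer with NaCl, Tween 20, EDTA, TCEP. Compounds added before peptide; binding 20 min at RT.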
aSyn rescue: alpha-synuclein toxicity inhibition in yeast. Yeast expressing alpha-synuclein, growth rescue, BacTiter-Glo, 24 h. Potency, µM (highest dose often 46.1 µM), without a hit: at the highest dose growth rescue (activation), hits mostly activators. actives 0.14% (n = 370,000). AID 652106; also: % of control where 0% means no effect; nearly all actives have a fitted effect of over 65% in size
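Readout is rescue of growth in alpha-synuclein-expressing yeast, so inhibitors of toxicity appear as activators. Growth after 24 hr at 30 deg C in galactose medium is quantified by luminescence.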
FUS yeast rescue: FUS proteinopathy suppression in yeast; S. cerevisiae FUS-expressing, growth rescue, OD600, 24 h; Potency, µM (highest dose often 76.6 µM), actives largely listed as activators; actives 0.24% (n = 390,000);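 also: plate controls were DMSO vehicle for no effect and reference control for full effect; nearly all actives have a fitted effect of over 55% in size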
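Absorbance at 600 nm, taken 24hr after compound addition, measured rescue of FUS-yeast growth at 30C. Induction used 2% galactose with seeding at OD 0.005. Controls: CP55940 from 92uM final, DMSO only.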
Abeta yeast res: A-beta toxicity reversal in yeast; Potency, µM (titrated, usually from 46.1 µM), most hits filed as activators; actives 0.063% (n = 410,000); yeast expressing A-beta42, growth rescue, OD600, 48 h; response scale: 0% DMSO, 100% iron-clioquinol control; also: nearly all actives have a fitted effect of over 55% in size
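Growth rescue measured by 600 nm absorbance after 48 h yeast culture at 30 C with compound. Values normalized between DMSO and an equimolar ferric chloride plus clioquinol control.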
Starred values were filed as active, the others as inactive; i = inactive; ? = inconclusive; / = no result shown; [ ] = another dose, or the depositor's remark. Compounds with a hit are over-represented: about 2.1% of the library has one in this group of screens. Unless noted, calls follow the shape of the dose curve; as a rule, active = well fitted curve in the direction sought with a large enough effect; inconclusive = small, poorly fitted or top-dose-only effect, or another doubt; inactive = no such curve, though single readings can be large; an effect the other way counts as inactive or inconclusive. Potency is read from the fitted curve at half-maximal effect.

SMILES | TDP-43 yeast inh | PTAP TSG101 blk | aSyn rescue | FUS yeast rescue | Abeta yeast res
CCOc1cc(S(=O)(=O)NCc2ccc3c(c2)OCO3)c(C)cc1C | 19% | -3% | 7% | i | i
O=C1N2CCCc3cccc(c32)C12Nc1ccccc1S2 (configuration not stated) | 20µM* | 0% | ? | / | i
CC1CCc2nc(NC(=O)c3ccco3)sc2C1 (configuration not stated) | 0% | -5% | -16% | i | i
O=C1C(N2CCOCC2)=C(n2nnc3ccccc32)C(=O)c2ccccc21 | 22µM* | -8% | -36% | i | i
CCOC(=O)c1cc2c(C)n(-c3ccc(C)cc3)c(C)c2ccc1=O | 20µM* | -1% | -3% | i | i
COc1ccc(Cl)cc1NC(=O)CN(C)CC(=O)Nc1ccc(C)cc1Br | 18µM* | 0% | 3% | i | i
CCC(=O)Nc1sc2c(c1C(=O)Nc1ccccc1C)CCC(C)C2 (configuration not stated) | -7% | / | / | i | i
O=S(=O)(NCCc1csc(-c2cccnc2)n1)c1ccc2c(c1)OCCO2 | 22% | -1% | -21% | i | i
COc1ccc(-c2noc(CSc3nc4ccccc4[nH]3)n2)cc1 | 11µM* | / | / | i | i
CCOc1ccc2ncc(C(=O)c3ccc(OC)cc3)c(N3CCN(CC)CC3)c2c1 | 13% | -1% | 0% | i | i
O=C(c1ccc2c(c1)N(Cc1ccc(Cl)cc1)C(=O)c1ccccc1S2(=O)=O)N1CCc2ccccc21 | 0% | / | / | 7.9µM* | i
CCOC(=O)CCCc1ccc(/C(C)=N/NC(N)=S)cc1 | 20µM* | -3% | -8% | i | ?
Cc1cc(=O)n(CC(=O)Nc2ccc(Cl)c(Cl)c2)c(-n2nc(C)cc2C)n1 | 13µM* | / | / | ? | i
O=C(c1ccc(-c2ccc([N+](=O)[O-])cc2)o1)N1CCCCCCC1 | -90% | -2% | -80% | ? | i
CC(C)CC(COCc1ccc(Cl)cc1)N1CCN(C(=O)c2cccc(C(F)(F)F)c2)CCC1=O (configuration not stated) | 20% | -10% | 11% | 32µM* | i
COc1ccc(C)cc1NC(=O)COCc1cc(-c2ccc(F)cc2)on1 | 35µM* | / | / | ? | i
Cc1ccc(N2CCN(C(=O)c3c(C)oc4nc(C)nc(N5CCCC5)c34)CC2)c(C)c1 | 25µM* | / | / | i | i
NNc1nc2ccc(F)cc2s1 | -10% | 0% | 0% | / | i
O=C(O/N=C(\c1ccccc1)c1ccncc1)c1ccccc1Cl | 4µM* | 1% | ? | i | i
Cc1cccc(CN2C(=O)[C@@H]3Cc4c([nH]c5ccccc45)C(C)(C)N3C2=O)c1 | / | -2% | / | i | 7.9µM*
Cc1ccc(C2=CC(c3ccc(N(C)C)cc3)n3nnnc3N2)cc1 (configuration not stated) | 14% | 5% | 2% | i | i
Cc1c(N/N=C(\C#N)C(=O)c2ccccc2)c(=O)n(-c2ccccc2)n1C | -12%[0.397 µM] | -7% | 17% | i | ?
O=S(=O)(Nc1ncnc2sc3c(c12)CCC3)c1ccc2ccccc2c1 | -10% | -1% | -37% | ? | i
O=[N+]([O-])c1nn(-c2ccc3c(c2)OCCO3)n(O)c1=NC1CCCCCC1 | 16µM* | -4% | 3% | i | i
COc1ccccc1-c1cccc([C@@H]2C[C@H]3[C@H](CON3C)CN2C(=O)CCc2ccccc2)c1 | 28µM* | -6% | 15% | i | i
SMILES | TDP-43 yeast inh | PTAP TSG101 blk | aSyn rescue | FUS yeast rescue | Abeta yeast res
Clc1cccc(-c2nc3ccc(Br)cn3c2Cc2ccccc2)c1 | ? | / | -16% | i | i
CCC(=O)NNC(=S)NC(=O)c1ccc(C)cc1 | 20µM* | -2% | ? | i | ?
COc1cccc(-c2cnc3c(NC=O)cc(-c4cc(OC)c(OC)c(OC)c4)cn23)c1 | ? | / | -19% | 28µM* | i
CCOC(=O)N1CCN(c2ccc(S(=O)(=O)N3CCC(C)CC3)cc2[N+](=O)[O-])CC1 | 22µM* | -3% | 3% | i | i
Cc1ccccc1-c1nc(CS(=O)(=O)CC(=O)N2CCN(c3ccccc3)CC2)c(C)o1 | 13µM* | / | / | i | i
CCS(=O)(=O)c1oc(-c2ccc(F)cc2)nc1S(=O)(=O)c1ccc(Br)cc1 | 28µM* | / | / | i | i
Cc1ccc(C2CC2C(=O)NNC(=S)Nc2cccc(Cl)c2)cc1 (configuration not stated) | 14µM* | -10% | -2% | ? | i
Cc1ccc(-n2ncc3c(NCc4ccco4)ncnc32)cc1C | 9% | -1% | 0% | i | i
COc1ccc(OC)c(CNc2ncc(-c3ccc(Cl)cc3)n2C)c1 | -2% | / | / | i | i
CCOC(=O)c1c(CN2CCOCC2)n(-c2ccccc2)c2cc(Br)c(O)cc12 | -13% | -2% | / | i | i
Cc1cccc(C)c1NS(=O)(=O)c1ccc(-c2cnc(C3CC3)o2)cc1 | 25µM* | -3% | ? | i | i
CC[C@H](CCCc1ccc(OC)cc1)CCC(=O)N(c1ccccc1)c1ccccc1 | / | / | / | i | /
O=S(=O)(c1ccccc1)c1nc(NCc2ccccc2)sc1Cl | 20µM* | -5% | -1% | / | i
O=C1C=C(c2ccc(F)nc2)C[C@@H](c2ccc3c(c2)OCO3)C1 | 13µM* | -2% | 8% | i | i
CCN(CC)c1ncnc2scc(C3COc4ccccc4O3)c12 (configuration not stated) | 18µM* | -6% | 2% | i | i
COc1ccc(N2C(=O)CC(SCC(=O)O)C2=O)cc1 (configuration not stated) | 1% | -1% | 1% | i | i
Cc1ccc(NC(=O)Cc2ccc(F)cc2)c(S(=O)(=O)N2CCOCC2)c1 | / | / | / | i | /
COc1ccc(C)cc1NC(=O)CSc1nnc(-c2ccco2)n1N | -6% | -2% | 0% | i | i
COc1ccccc1C(=O)c1cn(CC(=O)Nc2ccccc2F)c2nc(C)ccc2c1=O | 19% | / | / | i | i
O=C(COC(=O)COc1ccc(Cl)cc1Br)NC1CCCCCC1 | 14% | -8% | 7% | i | i
CCN(CC)c1nn2c(=O)c(C(=O)NCc3ccc(OC)cc3OC)cnc2s1 | 13% | / | / | i | i
